Gli-Sufu block: Gli-Sufu pathway antagonists, primary screen, luciferase luminescence, Sufu-KO-LIGHT cells, uHTS; inhibition, % at 5 µM; Sufu-KO-LIGHT fibroblasts, Gli luciferase reporter luminescence; 340,000 tested, 0.74% active;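 active = inhibition above about 55%, limit read from the data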;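 note: 0% = DMSO-treated cells and 100% = wells with medium but no cells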
697 NFkB inh: inhibitors of PMA/ionomycin-induced NF-kB reporter, 697 cells, primary screen, B-cell NF-kB inhibitor project, cell-based, luminescence, uHTS | 697 B-cell NF-kB luciferase reporter, 16 h | inhibition, % at 4 µM | 330,000 tested, 0.33% active; in the data active = inhibition above about 35%
Jurkat NFkB inh: inhibitors of induced NF-kB luciferase reporter, primary screen, TCR NF-kB activation inhibitor project, cell-based, luminescence, uHTS; inhibition, % at 4 µM; 330,000 tested, 0.53% active; Jurkat, PMA/ionomycin-induced NF-kB luciferase reporter; in the data active = inhibition above about 50%
Beta apoptosis: inhibitors of cytokine-induced beta cell apoptosis, primary screen, luminescence; INS-1E cytokine-induced death, ATP luminescence, 48 h; percent of positive-control rescue, neutral wells zero; AID 435005, 2010; protection from apoptosis, % (concentration not given with the values); 300,000 tested, 0.8% active;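 active = Every replicate reaches about 75%, or at least half do and their mean reaches it too, limit read from the data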;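 note: 0% = cytokine-treated negative control wells and 100% = positive control rescue; higher means more ATP so stronger rescue from cytokine killing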
Numbers without * were called inactive; / = not tested or not shown. Hits are enriched below; roughly 1.8% of the tested compounds scored in any of these assays.

SMILES	Gli-Sufu block	697 NFkB inh	Jurkat NFkB inh	Beta apoptosis
COc1cc(OC)cc(C(=O)NCC(=O)N2CCN(c3ccc(O)cc3)CC2)c1	58*	-9	27	-1
CCn1c(SCC(=O)Nc2ccc(OC)cc2)nc2nc3c(cc2c1=O)CCCC3	4	16	-9	146*
CCOC(=O)Nc1ccc(C)cc1C	1	19	-8	-3
CCCCCc1cc(O)c2c(C)cc(=O)oc2c1	11	-8	1	130*
O=C(Cc1ccc(Cl)cc1)c1c[nH]c(C(=O)NCc2cccnc2)c1	-8	2	-4	107*
COc1ccc(C/C(C)=N/NC(=O)C2COc3ccccc3O2)cc1 (configuration not stated)	-9	9	2	-7
Cc1ccc(CNc2ccc(N3C(=O)CC(C)C3=O)cc2[N+](=O)[O-])cc1 (configuration not stated)	-1	3	12	1
Cc1ccc([N+](=O)[O-])cc1N(CC(=O)Nc1ccc(S(=O)(=O)Nc2cccc(C(F)(F)F)c2)cc1)S(C)(=O)=O	/	-8	2	99*
CCOC(=O)COc1ccccc1/C=C\[N+](=O)[O-]	-11	/	/	106*
COc1cc(C(=O)NCc2ccccc2)ccc1OC(F)F	4	-9	-2	3
O=C(Oc1ccc2c(c1)OCO2)c1cc2c(s1)CCC2	-2	-19	37	9
O=C(NC1CCCCC1)c1ccc([N+](=O)[O-])o1	10	-7	13	-14
Cc1noc(NS(=O)(=O)c2ccc(NC(=O)c3cccc(S(=O)(=O)N(C)c4ccccc4)c3)cc2)c1C	0	/	/	/
COc1ccc(C(CNC(=O)COc2ccc(F)cc2Br)N2CCCC2)cc1 (configuration not stated)	27	-52	0	0
CN(C)c1cccc(C(=O)Nc2nc3ccccc3[nH]2)c1	-37	-158	-72	6
CCCC(=O)NC(NC(=S)Nc1ccc(S(N)(=O)=O)cc1)C(Cl)(Cl)Cl (configuration not stated)	5	-3	5	-6
CC(C)(C)C(=O)Nc1ccc(C(=O)N/N=C/c2ccccc2OC(=O)c2ccc(Cl)cc2)cc1	14	-2	18	103*
Cc1ccc2c(c1C)-c1c(ccc(C)c1C)C(=O)C2=O	64*	/	/	/
Cc1cccc(NC2=C/C(=N/S(=O)(=O)c3cccs3)c3ccccc3C2=O)c1	34	/	/	105*
Cc1nnc(C)n1/N=C/c1c(O)ccc2ccccc12	3	12	17	-3
CC(Oc1ccccc1)c1ccnc2nc(N3CCOCC3)nn12 (configuration not stated)	-2	1	-11	-1
c1ccc(CN2C3=NCCCN3c3ccccc32)cc1	5	-2	11	/
COc1ccc(/C(N)=N/OC(=O)c2cc(-c3ccccc3)nc3ccccc23)cc1	10	12	13	0
O=C(COC(=O)/C=C/c1ccc(OC(F)F)cc1)NC(=O)NC1CCCCC1	-4	-21	15	-4
O=C(Nc1ccc([N+](=O)[O-])cc1)Nc1ccc(Cl)cc1F	28	-29	-8	108*
SMILES	Gli-Sufu block	697 NFkB inh	Jurkat NFkB inh	Beta apoptosis
COCCCNC(=S)N/N=C/c1cccc(OC)c1O	10	2	8	88*
O=C(Nc1cc(Cl)ccc1-n1cncn1)c1ccc([N+](=O)[O-])s1	15	19	6	102*
CC(C)(C)n1[nH]c2c3c(ccc2c1=O)C(=O)c1ccccc1C3=O	-2	-26	2	86*
COc1ccc(C(=O)N(C)c2ccccc2C(=O)NCCc2ccccc2)cc1	6	1	16	89*
O=C(c1cc(-c2ccccc2Cl)nc2ccccc12)N1CCN(c2ccccn2)CC1	11	3	-9	98*
COc1cc(NC(=O)N2c3ccccc3Sc3ccccc32)c(C(=O)O)cc1OC	6	10	2	3
CCN1CCN(c2cc(C)c3cc(NC(=O)c4ccc5c(c4)OCO5)ccc3n2)CC1	-5	-2	-3	0
O=C(NC(c1ccc(Cl)cc1)c1cc(Cl)c2cccnc2c1O)c1cccnc1 (configuration not stated)	18	/	/	96*
Oc1ccc(CNc2ccccc2)c2cccnc12	4	-9	-8	105*
Cc1nc2ccccc2c2oc(C(=O)Nc3ccc(C(C)C)cc3)cc12	20	-29	0	79*

Screens (PubChem BioAssay)
